This is a sample that favours compounds with a hit; in the whole collection about 14% have one here.
Pf growth 48h: P. falciparum growth inhibition at 48 hours (one generation) | Potency, µM (highest dose often 28.7 µM), inactives show top-dose activity change, negative = inhibition, hits mostly inhibitors | P. falciparum luciferase growth in erythrocytes, 48 h | actives 5.9% (n = 310,000); note: potency is the fitted concentration of half-maximal effect
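A one-generation exposure of luciferase-tagged malaria parasites in RPMI 1640/Albumax erythrocyte culture, 37 C and 5% CO2. Inhibition is inferred from decreased luminescence after adding detection reagent.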
Pf growth 96h: P. falciparum growth inhibition at 96 hours | P. falciparum luciferase reporter growth, 96 h | Potency, µM (highest dose often 28.7 µM), inactives show at the highest dose activity change, negative = inhibition, hits mostly inhibitors | actives 6.9% (n = 320,000); note: potency is the fitted concentration of half-maximal effect
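Delayed-death screen, second-generation endpoint: infected erythrocytes, 2% hematocrit, 0.05% parasitemia final; 96 hours at 37 C, 5% CO2; luciferase detection reagent; luminescence decrease equals reduced growth.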
Sm TGR inh: blocks Schistosoma mansoni thioredoxin glutathione reductase | Q962Y6 | purified TGR, DTNB reduction, TNB absorbance 405 nm | Potency, µM (highest dose often 114 µM), without a hit: at the highest dose activity change, negative = inhibition, usual class: inhibitors | actives 3% (n = 360,000) | AID 485364; note: potency is the fitted concentration of half-maximal effect; nearly all actives have a fitted effect of over 60% in size
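Kinetic colorimetric format: TGR-catalysed, NADPH-driven DTNB reduction monitored via TNB absorbance. Enzyme dispensed at 20 nM; compound exposure 15 min at room temperature before reaction start.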
FBPA Giardia inh: Giardia lamblia aldolase inhibition; Potency, µM (highest dose often 59.6 µM), for inactives: at the highest dose activity, negative = inhibition, usual class: inhibitors; A8B2U2; AID 2451; actives 0.71% (n = 290,000); purified Giardia FBPA; note: potency is the fitted concentration of half-maximal effect; nearly all actives have a fitted effect of over 55% in size
Target sequence (A8B2U2 whole entry, looked up): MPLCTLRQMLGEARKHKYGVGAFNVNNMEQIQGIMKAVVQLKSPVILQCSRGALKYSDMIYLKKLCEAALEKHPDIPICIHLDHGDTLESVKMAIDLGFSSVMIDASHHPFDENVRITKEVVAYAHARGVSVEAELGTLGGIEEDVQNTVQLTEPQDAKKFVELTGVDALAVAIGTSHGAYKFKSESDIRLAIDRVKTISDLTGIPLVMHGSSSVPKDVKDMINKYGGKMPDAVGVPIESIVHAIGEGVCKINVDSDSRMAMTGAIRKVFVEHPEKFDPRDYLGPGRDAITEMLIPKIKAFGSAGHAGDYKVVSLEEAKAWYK
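40 nM FBPA preincubated 10 min at RT with compound (up to 57.5 uM final), then substrate plus GAPDH/TPI/NAD/arsenate coupling and diaphorase/resazurin added. Fluorescence read after 20 min at RT, 525/598 nm.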
HCMV antiviral: human cytomegalovirus inhibition. HFF cells, HCMV-luciferase reporter, 72 h; active compounds read low. activity change, negative = inhibition, % at 57.5 µM. actives 4.5% (n = 410,000); in the data active = activity change below about -60%; inconclusive = no clear call, values can overlap the other calls; inactive = above about -39%
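Steps: HFFs plated, 16 h 37C; compounds added; HCMV-luciferase added to MOI 1 PFU/cell; 72 h 37C; OneGlo reagent, 5 min room temperature; luminescence read, normalized to controls.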
Numbers without * were called inactive; ? = inconclusive; / = no result shown; [ ] = remark or other dose. Unless noted, calls come from the whole dose curve; as a rule, active = well fitted curve in the direction sought with a large enough effect; inconclusive = small, poorly fitted or top-dose-only effect, or another doubt; inactive = no such curve, though single readings can be large; an effect the other way counts as inactive or inconclusive. % is set by controls: 0 for no effect and ±100 for the full control effect.

SMILES	Pf growth 48h	Pf growth 96h	Sm TGR inh	FBPA Giardia inh	HCMV antiviral
COc1ccc(-n2c(=O)c(C)nc3cnc(Nc4ccccc4)nc32)cc1	/	/	/	1%	/
COc1ccc2cc(/C=N/NC(=O)CN(c3ccccc3OC)S(=O)(=O)c3ccccc3)c(Cl)nc2c1	/	/	/	/	0
CCCCN1CCc2c1nc1ccc(Br)cc1c2N	/	1.7µM*	-15%	-6%	107
CCCC(=O)Nc1nc(C)c(-c2csc(Nc3ccccc3OC)n2)s1	?	13µM*	-11%	-5%	?
COc1cccc(S(=O)(=O)N(C)C[C@@H]2OCc3cn(nn3)CCCC(=O)N([C@@H](C)CO)C[C@H]2C)c1	/	/	/	/	14
CN(C)CC1CCCCC1OC(=O)c1ccc(Cl)cc1Cl (stereo not drawn)	10%	14%	0%	-5%	-61*
Cc1cc(NC(=O)CCC(=O)N(Cc2ccco2)C2(C(=O)NC3CCCC3)CCC(C)CC2)no1 (stereo not drawn)	15µM*	?	15%	3%	-12
COc1ccc(C(=O)N2CCN(c3nc4ccccc4o3)CC2)cc1OC	/	-12%	-25%	2%	?
Cc1ccc(C)c(N2CCN(C(=O)CCCn3c(=S)[nH]c4cc5c(cc4c3=O)OCO5)CC2)c1	12µM*	?	-5%	2%	-32
Cc1cc(NC(=O)CCC(=O)N(Cc2ccco2)C(C(=O)NC2CCCC2)c2ccc(F)cc2)no1 (stereo not drawn)	?	28%	2%	2%	-63*
COc1ccc(OC)c(CNC(=O)Cn2nc(C)c3nn(-c4ccc(Cl)cc4)c(C)c3c2=O)c1	/	/	2%	/	-40
N#CCCN(C(=O)COC(=O)CCC(=O)c1ccc(F)cc1)c1ccccc1	-3%	-15%	40µM*	/	0
C=CCn1c(O)c(C(C)=NCCC(c2ccccc2)c2ccccc2)c(=O)[nH]c1=O	-13%	12µM*	-12%	4%	65
CC(C)Oc1ccc(C(=O)N(Cc2ccco2)c2ccccn2)cc1	/	/	4%	/	95
COc1ccc(CC(=O)Nc2cc(S(=O)(=O)N3CCOCC3)ccc2N2CCOCC2)cc1OC	/	/	/	/	-2
C[C@H]1C2Cc3ccc(O)cc3[C@]1(C)CCN2CC1CC1	/	/	/	-1%	/
CC(=O)c1ccc(NC(=O)CC2Nc3cc(C)c(C)cc3NC2=O)cc1 (stereo not drawn)	/	/	8%	/	-15
CN(C)c1cc[n+](CC(=O)c2ccc(OC(F)F)cc2)cc1	0.74µM*	0.74µM*	10%	5%	?
COc1ccc2c(c1)CC1(CN2C)C(=O)NC(=O)N(c2ccc(C)cc2)C1=O (stereo not drawn)	-17%	/	50µM*	?	8
CC(NC(=O)c1cc(S(=O)(=O)N2CCOCC2)cn1C)c1ccccc1 (stereo not drawn)	15%	22%	2%	3%	21
CC1CN(C(=O)CCC(=O)N2CCOCC2)c2ccccc2O1 (stereo not drawn)	8%	?	38%	6%	-11
Cc1ccc(S(=O)(=O)N(C)C)cc1NC(=O)COC(=O)c1ccc2c(c1)OCCO2	5%	3%	1%	-2%	?
CCCNC(=S)N1CCC(NC(=O)c2cccc(C)c2)CC1	15%	-17%	1%	1%	59
S=C(Nc1cccc(Cl)c1)N(CCCN1CCCC1)Cc1cccn1Cc1ccc(Cl)cc1	?	?	0%	-6%	-79*
CCOc1cccc(C(=O)Nc2ccc3ccccc3c2)c1	110%	-55%	-8%	3%	-40
SMILES	Pf growth 48h	Pf growth 96h	Sm TGR inh	FBPA Giardia inh	HCMV antiviral
CC(C)C(=O)NNC(=O)c1c(O)c2ccccc2[nH]c1=O	12µM*	?	-13%	-8%	?
O=C(NCc1nc2ccccc2[nH]1)C1=C[C@H](c2ccc3c(c2)OCO3)C[C@H](OCCCCO)O1	?	4.1µM*	-6%	-2%	0
Cc1ccc(/C=N/NC(=O)c2nn(C)cc2Cl)cc1	197%	122%	2%	-1%	39
CN(C)c1ccc2c(c1)Sc1cc(N(C)C)ccc1N2C(=O)c1ccccc1	3.7µM*	1.7µM*	-10%	1%	30
CCCN(CCC)CCNC(=O)C1CCN(Cc2nc(-c3ccc(Cl)cc3)oc2C)CC1	4.7µM*	?	0%	3%	-9
Cc1ccccc1CN1CCN(CC(=O)NCc2ccccc2Cl)C1=O	/	/	5%	/	-19
Cc1nnc2sc(SCC(=O)Nc3ccc(Br)cc3)nn2c1=O	?	?	0%	-12%	-15
COc1ccc(-c2n[nH]c(=S)n2C2CCCCC2)cc1	3%	/	89µM*	11%	-14
Cc1nn(CC(=O)N(C)C2(C#N)CCCCC2)c(C)c1[N+](=O)[O-]	4%	40%	-17%	/	-19
O=C(CSc1nnc(-c2cccnc2)s1)Nc1ccnc2ccccc12	14%	?	-8%	0%	-92*
CSc1nc2ccccc2n1Cc1c(Cl)cccc1Cl	/	12µM*	2%	-5%	-39
O=C(CSc1nnc(Nc2ccccc2)s1)NC1CC1	16%	?	3%	/	-13
CCC(=O)Nc1nnc(S(=O)(=O)N2CCCCCC2)s1	17%	4%	0%	-28%	0
COc1ccnc(Oc2ccccc2)c1C(=O)N/C=N/OCc1ccc(F)cc1Cl	-1%	39%	3%	4%	-28
Cc1ccc(CN(C(=O)COc2cccc([N+](=O)[O-])c2)c2ccccn2)o1	/	/	50µM*	/	?
COc1ccccc1N=C1SC(C(=O)Nc2ccc(F)cc2)CC(=O)N1C (stereo not drawn)	10µM*	?	1%	0%	-21
Cc1cc(=O)n(CCO)c(O)c1C#N	13%	11%	-35%	?	57
CCC(C)(C)c1ccc(OCCCC[n+]2ccccc2)c(C(C)(C)CC)c1	2.1µM*	-22%	0%	0%	-98*
Cc1cc2c(c(=O)n1-c1ccccc1)C1O[C@](c3ccsc3)(Cc3cc(C#N)ccc31)O2	?	-49%[5.75 µM]	-29%[22.9 µM]	-19%[12.9 µM]	/
CC1CC(C)CN(c2ncc3c(n2)CC(c2ccccc2Cl)CC3=O)C1 (stereo not drawn)	10µM*	15µM*	2%	-5%	-5
COc1ccc(C(=O)/C=C/c2cn(CC(O)CN3CCCCCC3)c3ccccc23)cc1OC (stereo not drawn)	/	/	-28%	/	-91*
O=C(NCc1ccccc1Cl)C1CCC(=O)N(CC2CCCCC2)C1 (stereo not drawn)	3%	16%	1%	/	-29
CCOC(=O)N1CCN(c2nc(-c3ccco3)cc(C(F)(F)F)n2)CC1	23%	-12%	0%	0%	-62*

Source: PubChem BioAssay
